The record followed here is the supplement of paper PMC9023506.

Molecules are shown by their SMILES. Structures can show the parent of a compound that is named as a salt.

The assay relates to Danio rerio larvae (5 dpf). The assay can be described thus: activity during first hour (no stimuli), difference vs DMSO (percentage points (treated minus DMSO)); higher = more of the behaviour than the DMSO vehicle control. To be noted: 10 µM; exposure time: 3 h pre-incubation + 3 h imaging. As to the method: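 5-dpf wild-type zebrafish larvae were imaged in 96-well plates. They were treated with 190 Tocris FDA-approved drugs at 10 µM (1 µl/ml DMSO) for 3 h before and 3 h during imaging at 28.5 °C, 48 larvae per drug. Automated image analysis gave % time moving and optomotor responses. Values are drug group mean minus DMSO vehicle mean (n=844), in percentage points, for 10 behaviours.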
In the case of `CC(=O)S[C@@H]1CC2=CC(=O)CC[C@]2(C)[C@H]2CC[C@@]3(C)[C@@H](CC[C@@]34CCC(=O)O4)[C@H]12` [Spironolactone], the “activity during first hour” value is -0.165.

Regarding `CC(C)C(=O)Nc1ccc([N+](=O)[O-])c(C(F)(F)F)c1` [Flutamide], the “activity during first hour” value is -9.59. The same measure for `CNC(=O)c1ccccc1Sc1ccc2c(/C=C/c3ccccn3)n[nH]c2c1` [Axitinib]: -2.72; for `Cn1nnc2c(C(N)=O)ncn2c1=O` [Temozolomide]: 7.11; for `CCOc1ccccc1OCCN[C@H](C)Cc1ccc(OC)c(S(N)(=O)=O)c1` [Tamsulosin hydrochloride]: 7.36.

`Cc1cccc(CN2CCN(C(c3ccccc3)c3ccc(Cl)cc3)CC2)c1` (stereo not given) [Meclizine dihydrochloride]: the “activity during first hour” value is 29.1. Under `CC(C)COCC(CN(Cc1ccccc1)c1ccccc1)N1CCCC1` (stereo not given) [Bepridil hydrochloride] stands 0.257; under `CN1CCC[C@@H]1CCO[C@](C)(c1ccccc1)c1ccc(Cl)cc1` [Clemastine fumarate], 4.9. The same measure for `CC1=Nc2ccc(Cl)cc2S(=O)(=O)N1` [Diazoxide]: 6.7. On to `CC/C(=C(\c1ccccc1)c1ccc(OCCN(C)C)cc1)c1ccccc1` [Tamoxifen citrate], for which the “activity during first hour” value was 31.4. The same measure for `CN1CCC[C@@H]1Cc1c[nH]c2ccc(CCS(=O)(=O)c3ccccc3)cc12` [Eletriptan hydrobromide]: 4.26.

`CCOC(=O)c1ncn2c1CN(C)C(=O)c1cc(F)ccc1-2` [Flumazenil]: the “activity during first hour” value amounted to 2.88. Under `CCN(CC)CCNC(=O)c1c(C)[nH]c(/C=C2\C(=O)Nc3ccc(F)cc32)c1C` [Sunitinib malate] stands -14.4; under `CCc1c2c(nc3ccc(OC(=O)N4CCC(N5CCCCC5)CC4)cc13)-c1cc3c(c(=O)n1C2)COC(=O)[C@]3(O)CC`, -4.43; under `Cc1ccsc1C(=CCCN1CCC[C@@H](C(=O)O)C1)c1sccc1C` [Tiagabine hydrochloride], 7.01. The same measure for `C[C@H](Cc1cc2c(c(C(N)=O)c1)N(CCCO)CC2)NCCOc1ccccc1OCC(F)(F)F` [Silodosin]: -1.39; for `CC(C)n1c(/C=C/C(O)CC(O)CC(=O)O)c(-c2ccc(F)cc2)c2ccccc21` (stereo not given) [Fluvastatin sodium]: 1.98; for `CCc1nc(N)nc(N)c1-c1ccc(Cl)cc1` [Pyrimethamine]: -0.915. Under `CC(=O)O[C@H]1C(=O)[C@@]2(C)[C@H]([C@H](OC(=O)c3ccccc3)[C@]3(O)C[C@H](OC(=O)[C@H](O)[C@@H](NC(=O)c4ccccc4)c4ccccc4)C(C)=C1C3(C)C)[C@]1(OC(C)=O)CO[C@@H]1C[C@@H]2O` [Taxol] stands 1.84; under `COc1cc(Nc2c(C#N)cnc3cc(OCCCN4CCN(C)CC4)c(OC)cc23)c(Cl)cc1Cl` [Bosutinib], -16.6.

As to `OCCOCCN1CCN(C2=Nc3ccccc3Sc3ccccc32)CC1` [Quetiapine hemifumarate], the “activity during first hour” value is 12.9. Under `CS(=O)(=O)CCNCc1ccc(-c2ccc3ncnc(Nc4ccc(OCc5cccc(F)c5)c(Cl)c4)c3c2)o1` [Lapatinib] stands -5.32. Take `CC[C@H](C)C(=O)O[C@H]1C[C@@H](C)C=C2C=C[C@H](C)[C@H](CC[C@@H]3C[C@@H](O)CC(=O)O3)[C@H]21` [Lovastatin]: the “activity during first hour” value was -0.394. Under `CCOc1nc2cccc(C(=O)O)c2n1Cc1ccc(-c2ccccc2-c2noc(=O)[nH]2)cc1` [Azilsartan] stands 3.52; under `CC(C)Nc1cccnc1N1CCN(C(=O)c2cc3cc(NS(C)(=O)=O)ccc3[nH]2)CC1` [Delavirdine mesylate], -1.59. Under `CCCN(CCC)S(=O)(=O)c1ccc(C(=O)O)cc1` [Probenecid] stands -2.71.

Regarding `Nc1ncn([C@@H]2O[C@H](CO)[C@@H](O)[C@H]2O)c(=O)n1` [5-Azacytidine], the “activity during first hour” value came out at 4.78. Under `NC(=O)N1c2ccccc2C=Cc2ccccc21` [Carbamazepine] stands -2.68. Consider `COC(=O)C1=C(C)NC(C)=C(C(=O)OC(C)C)C1c1cccc2nonc12` (stereo not given) [Isradipine], for which the “activity during first hour” value was 0.0385. Under `Cn1cnc([N+](=O)[O-])c1Sc1ncnc2[nH]cnc12` [Azathioprine] stands 7.36; under `Cc1ccc(NC(=O)c2ccc(CN3CCN(C)CC3)cc2)cc1Nc1nccc(-c2cccnc2)n1` [Imatinib mesylate], -12.5; under `COc1ccccc1Oc1c(NS(=O)(=O)c2ccc(C(C)(C)C)cc2)nc(-c2ncccn2)nc1OCCO` [Bosentan], 1.27. Under `Cc1cc2c(s1)Nc1ccccc1N=C2N1CCN(C)CC1` [Olanzapine] stands 8.05; under `CCC(=O)O[C@]1(C(=O)SCF)[C@H](C)C[C@H]2[C@@H]3C[C@H](F)C4=CC(=O)C=C[C@]4(C)[C@@]3(F)[C@@H](O)C[C@@]21C` [Fluticasone propionate], 7.17.

In the case of `CN(C)CC/C=C1/c2ccccc2COc2ccc(CC(=O)O)cc21` [Olopatadine hydrochloride], the “activity during first hour” value is -0.591.

Take `O=c1[nH]c(=O)n([C@H]2C[C@H](O)[C@@H](CO)O2)cc1C(F)(F)F` [Trifluorothymidine]: the “activity during first hour” value was determined as 1.96. Under `C#CCN[C@@H]1CCc2ccccc21` [Rasagiline mesylate] stands 4.92; under `Nc1nc2[nH]cc(CCc3ccc(C(=O)N[C@@H](CCC(=O)O)C(=O)O)cc3)c2c(=O)[nH]1` [Pemetrexed], 1.38. The same measure for `C[C@H]1O[C@H](O[C@H]2[C@H](O)[C@@H](O)[C@@H](O[C@H]3[C@H](O)[C@@H](O)C(O)O[C@@H]3CO)O[C@@H]2CO)[C@H](O)[C@@H](O)[C@@H]1N[C@H]1C=C(CO)[C@@H](O)[C@H](O)[C@H]1O` (stereo not given in full) [Acarbose]: -0.41; for `CC(C)CN(C[C@@H](O)[C@H](Cc1ccccc1)NC(=O)O[C@H]1CO[C@H]2OCC[C@H]21)S(=O)(=O)c1ccc(N)cc1` [Darunavir]: 12.6.
